This is an account of results in the supplement of paper PMC11006884.

About 6,500 targets were measured; listed, in parts, are those with a hit and a random draw of the rest. About 2% of all pairs of compound and target were hits. A number with no mark means an inactive call.

UniProt Q9UMS4, sequence (Q9UMS4 whole entry, looked up): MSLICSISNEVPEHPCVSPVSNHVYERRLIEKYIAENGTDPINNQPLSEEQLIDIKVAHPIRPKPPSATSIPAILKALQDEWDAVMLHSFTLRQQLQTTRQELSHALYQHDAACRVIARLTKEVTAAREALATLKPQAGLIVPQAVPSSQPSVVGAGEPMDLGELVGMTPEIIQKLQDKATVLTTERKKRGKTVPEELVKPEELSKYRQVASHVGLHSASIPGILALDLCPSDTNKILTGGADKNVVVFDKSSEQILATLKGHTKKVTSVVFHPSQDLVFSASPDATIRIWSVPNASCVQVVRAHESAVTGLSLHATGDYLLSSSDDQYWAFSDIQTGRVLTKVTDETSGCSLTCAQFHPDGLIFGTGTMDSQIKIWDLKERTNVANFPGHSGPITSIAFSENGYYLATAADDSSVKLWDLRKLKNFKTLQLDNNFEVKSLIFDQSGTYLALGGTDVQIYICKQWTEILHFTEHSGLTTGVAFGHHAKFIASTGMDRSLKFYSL
UniProt Q9P2R3, sequence (Q9P2R3 whole entry, looked up): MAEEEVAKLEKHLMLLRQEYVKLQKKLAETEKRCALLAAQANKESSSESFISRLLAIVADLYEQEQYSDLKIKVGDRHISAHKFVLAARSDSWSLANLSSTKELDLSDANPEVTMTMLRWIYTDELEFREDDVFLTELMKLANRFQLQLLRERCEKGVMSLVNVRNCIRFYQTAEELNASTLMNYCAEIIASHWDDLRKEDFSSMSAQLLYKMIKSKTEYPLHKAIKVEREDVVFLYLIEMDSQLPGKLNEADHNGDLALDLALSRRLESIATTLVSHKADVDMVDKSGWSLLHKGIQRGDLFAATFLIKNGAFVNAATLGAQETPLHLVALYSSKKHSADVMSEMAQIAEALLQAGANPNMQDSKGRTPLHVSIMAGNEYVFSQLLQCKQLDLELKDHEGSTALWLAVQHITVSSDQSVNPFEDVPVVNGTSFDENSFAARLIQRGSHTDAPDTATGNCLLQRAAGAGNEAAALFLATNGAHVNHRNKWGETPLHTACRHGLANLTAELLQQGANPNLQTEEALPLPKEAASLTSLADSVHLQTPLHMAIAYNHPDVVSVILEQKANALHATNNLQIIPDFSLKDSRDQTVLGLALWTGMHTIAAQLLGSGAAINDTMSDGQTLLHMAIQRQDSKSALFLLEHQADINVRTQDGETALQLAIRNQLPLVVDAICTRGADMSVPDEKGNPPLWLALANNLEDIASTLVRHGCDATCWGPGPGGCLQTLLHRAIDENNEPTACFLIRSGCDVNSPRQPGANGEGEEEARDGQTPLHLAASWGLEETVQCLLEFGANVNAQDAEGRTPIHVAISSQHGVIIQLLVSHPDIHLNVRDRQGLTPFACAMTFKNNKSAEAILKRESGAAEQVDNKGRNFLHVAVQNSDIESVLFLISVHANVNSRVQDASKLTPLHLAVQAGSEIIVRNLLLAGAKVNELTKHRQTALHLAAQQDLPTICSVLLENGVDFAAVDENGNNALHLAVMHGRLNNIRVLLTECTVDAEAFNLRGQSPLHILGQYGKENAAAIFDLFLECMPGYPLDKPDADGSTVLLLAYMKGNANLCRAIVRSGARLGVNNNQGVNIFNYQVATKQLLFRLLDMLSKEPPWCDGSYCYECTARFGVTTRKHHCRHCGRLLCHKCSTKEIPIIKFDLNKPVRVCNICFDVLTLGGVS
UniProt Q9H1C4, sequence (Q9H1C4 whole entry): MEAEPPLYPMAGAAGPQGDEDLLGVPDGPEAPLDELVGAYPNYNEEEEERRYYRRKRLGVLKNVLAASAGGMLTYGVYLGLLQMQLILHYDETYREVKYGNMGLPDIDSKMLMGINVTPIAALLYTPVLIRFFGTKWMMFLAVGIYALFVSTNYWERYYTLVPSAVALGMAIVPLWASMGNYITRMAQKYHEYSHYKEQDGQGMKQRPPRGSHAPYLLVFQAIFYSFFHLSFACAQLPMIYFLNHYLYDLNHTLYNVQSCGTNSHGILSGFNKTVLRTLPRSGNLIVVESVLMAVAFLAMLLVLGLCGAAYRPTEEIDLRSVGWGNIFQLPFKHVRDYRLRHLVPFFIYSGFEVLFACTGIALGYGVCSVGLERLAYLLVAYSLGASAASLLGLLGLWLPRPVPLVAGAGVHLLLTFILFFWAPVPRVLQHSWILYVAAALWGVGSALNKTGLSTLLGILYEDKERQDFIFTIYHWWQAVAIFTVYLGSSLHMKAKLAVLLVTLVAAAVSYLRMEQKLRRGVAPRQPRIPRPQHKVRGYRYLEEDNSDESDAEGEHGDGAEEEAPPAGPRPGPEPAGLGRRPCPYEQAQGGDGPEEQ
UniProt Q9Y2H0, sequence (Q9Y2H0 whole entry, looked up): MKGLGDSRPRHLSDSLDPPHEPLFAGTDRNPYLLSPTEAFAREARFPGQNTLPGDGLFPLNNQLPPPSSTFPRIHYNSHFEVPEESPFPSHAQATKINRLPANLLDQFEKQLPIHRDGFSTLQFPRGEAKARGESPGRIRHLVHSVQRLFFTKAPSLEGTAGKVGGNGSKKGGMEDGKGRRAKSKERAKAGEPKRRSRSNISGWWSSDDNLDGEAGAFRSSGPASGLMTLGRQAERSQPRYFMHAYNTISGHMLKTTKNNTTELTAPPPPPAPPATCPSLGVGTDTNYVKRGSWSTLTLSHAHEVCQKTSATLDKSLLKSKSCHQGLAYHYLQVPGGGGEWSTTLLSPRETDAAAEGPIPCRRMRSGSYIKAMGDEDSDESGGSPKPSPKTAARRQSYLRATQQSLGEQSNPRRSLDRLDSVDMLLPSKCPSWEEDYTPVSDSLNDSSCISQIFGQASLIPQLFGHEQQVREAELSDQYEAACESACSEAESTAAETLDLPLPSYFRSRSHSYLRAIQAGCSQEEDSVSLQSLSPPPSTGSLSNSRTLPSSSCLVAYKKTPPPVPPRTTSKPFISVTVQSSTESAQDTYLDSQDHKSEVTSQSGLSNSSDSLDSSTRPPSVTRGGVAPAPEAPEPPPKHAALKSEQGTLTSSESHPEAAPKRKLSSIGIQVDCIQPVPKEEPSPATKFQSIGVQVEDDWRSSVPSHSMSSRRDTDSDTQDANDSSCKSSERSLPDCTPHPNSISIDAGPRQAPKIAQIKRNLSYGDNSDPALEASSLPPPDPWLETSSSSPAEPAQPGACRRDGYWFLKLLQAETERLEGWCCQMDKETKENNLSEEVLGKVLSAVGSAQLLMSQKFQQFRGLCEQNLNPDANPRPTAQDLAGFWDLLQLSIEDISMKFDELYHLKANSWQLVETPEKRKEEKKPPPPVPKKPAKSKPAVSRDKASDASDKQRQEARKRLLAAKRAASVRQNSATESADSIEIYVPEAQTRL
UniProt Q9ULH0, sequence (Q9ULH0 whole entry, looked up): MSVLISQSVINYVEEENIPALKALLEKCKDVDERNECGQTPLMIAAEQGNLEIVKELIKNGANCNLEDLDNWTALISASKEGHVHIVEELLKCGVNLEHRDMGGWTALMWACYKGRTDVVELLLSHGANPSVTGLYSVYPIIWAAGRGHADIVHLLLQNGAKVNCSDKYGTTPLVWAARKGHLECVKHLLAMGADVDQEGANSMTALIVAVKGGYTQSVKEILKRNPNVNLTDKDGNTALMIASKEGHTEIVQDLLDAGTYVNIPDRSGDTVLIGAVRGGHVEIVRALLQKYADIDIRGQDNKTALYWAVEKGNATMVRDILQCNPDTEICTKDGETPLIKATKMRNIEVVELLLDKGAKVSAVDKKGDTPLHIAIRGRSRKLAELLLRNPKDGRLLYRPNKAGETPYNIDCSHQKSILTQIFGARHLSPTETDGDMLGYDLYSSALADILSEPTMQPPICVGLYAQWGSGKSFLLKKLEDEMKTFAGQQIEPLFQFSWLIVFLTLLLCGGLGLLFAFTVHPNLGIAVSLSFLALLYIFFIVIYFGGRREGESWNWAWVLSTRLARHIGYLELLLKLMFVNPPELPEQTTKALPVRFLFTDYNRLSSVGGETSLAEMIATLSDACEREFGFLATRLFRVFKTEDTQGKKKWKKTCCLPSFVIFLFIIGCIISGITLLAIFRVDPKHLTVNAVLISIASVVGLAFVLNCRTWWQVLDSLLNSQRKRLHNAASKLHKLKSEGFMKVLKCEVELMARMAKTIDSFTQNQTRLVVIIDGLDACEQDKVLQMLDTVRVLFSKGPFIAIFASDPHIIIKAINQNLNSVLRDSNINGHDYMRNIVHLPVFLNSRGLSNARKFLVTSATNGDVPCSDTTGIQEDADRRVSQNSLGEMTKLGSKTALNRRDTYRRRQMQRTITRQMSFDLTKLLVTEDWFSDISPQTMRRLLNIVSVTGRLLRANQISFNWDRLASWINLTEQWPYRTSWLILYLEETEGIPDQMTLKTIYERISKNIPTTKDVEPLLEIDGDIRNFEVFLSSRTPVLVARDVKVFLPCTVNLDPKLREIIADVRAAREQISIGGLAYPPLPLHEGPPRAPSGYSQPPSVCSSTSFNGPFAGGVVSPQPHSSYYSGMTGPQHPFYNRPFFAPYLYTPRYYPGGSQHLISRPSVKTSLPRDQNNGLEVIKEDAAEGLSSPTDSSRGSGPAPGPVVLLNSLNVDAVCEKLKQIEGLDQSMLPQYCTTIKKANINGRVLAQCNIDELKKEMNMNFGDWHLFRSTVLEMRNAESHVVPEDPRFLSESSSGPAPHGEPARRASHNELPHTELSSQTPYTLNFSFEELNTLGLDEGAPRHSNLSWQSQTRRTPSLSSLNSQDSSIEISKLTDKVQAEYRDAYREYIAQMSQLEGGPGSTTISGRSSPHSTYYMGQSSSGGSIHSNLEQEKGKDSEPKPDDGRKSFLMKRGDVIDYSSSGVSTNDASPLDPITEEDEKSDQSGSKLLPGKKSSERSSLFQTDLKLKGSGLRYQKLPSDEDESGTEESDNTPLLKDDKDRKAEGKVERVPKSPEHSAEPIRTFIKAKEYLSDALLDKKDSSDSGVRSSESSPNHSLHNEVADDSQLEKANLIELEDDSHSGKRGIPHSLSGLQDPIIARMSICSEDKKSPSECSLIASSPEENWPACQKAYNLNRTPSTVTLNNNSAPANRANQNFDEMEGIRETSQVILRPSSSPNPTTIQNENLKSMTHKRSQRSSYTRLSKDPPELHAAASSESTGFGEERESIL

Compound in this experiment: COC(=O)C#Cc1ccccc1 [methyl 3-phenylpropiolate]
Nature of the experiment: log2 ratio of iodoacetamide-alkyne labeling of the cysteine site, DMSO over compound (competition); higher = stronger covalent engagement of the cysteine by the compound, active = 1 or more. The note with it: 500 µM; treatment time 1 h; system: HEK293T cell lysate. The essentials:
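The log2 competition ratio per cysteine is defined as mean reporter intensity in control channels over mean reporter intensity in compound channels. Lysate from HEK293T cells (2 mg/mL) received electrophile (500 µM) or vehicle for 1 h at ambient temperature, followed by iodoacetamide alkyne for 1 h. Samples were clicked to sCIP-TMT reagents, pooled, trypsin-digested overnight at 37 °C, streptavidin-enriched, acid-eluted and run on Orbitrap Eclipse LC-MS/MS with FAIMS, with quantification in FragPipe. Three replicates with duplicate channels were used, and any cysteine quantified in only one replicate was excluded.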
As for UNC93B1 C583 (UniProt Q9H1C4), the “log2 ratio of iodoacetamide-alkyne labeling” value (“log2 ratio” below) was 2.06 (active).
As for FAM120A C892 (UniProt Q9NZB2), the “log2 ratio” value was 1.45 (active).
SRRM2 C1016 (UniProt Q9UQ35): the “log2 ratio” value was 1.12 (active).
For TACC3 C206 (UniProt Q9Y6A5), the “log2 ratio” value was -0.132.
As to CD2AP C540 (UniProt Q9Y5K6), the “log2 ratio” value is 0.456.
For DDX20 C524 (UniProt Q9UHI6), the “log2 ratio” value was 0.6.
As for ITSN2 C1194 (UniProt Q9NZM3), the “log2 ratio” value is -0.296.
For NOTCH3 C134 (UniProt Q9UM47) the value was 1.63 (active); for RACGAP1 C419 (UniProt Q9H0H5), 0.303; for UNC45A C420 (UniProt Q9H3U1), 0.56.
For the target IARS2 C91 (UniProt Q9NSE4), the “log2 ratio” value was 0.81.
Regarding NAT10 C489 (UniProt Q9H0A0), the “log2 ratio” value is 0.0616.
As for UniProt Q9UK61_C429, the figure is 0.233; as for TPX2 C145 (UniProt Q9ULW0), 0.384; as for BCAP29 C171 (UniProt Q9UHQ4), 1.1 (active).
For ANKFY1 C460 (UniProt Q9P2R3) the value was 1.44 (active); for PRPF19 C230 (UniProt Q9UMS4), 0.231.
For UniProt Q9Y520_C223 the value was 0.239; for MIOS C321 (UniProt Q9NXC5), 0.126; for RPRD1B C234 (UniProt Q9NQG5), 0.513.
CHCHD3 C112 (UniProt Q9NX63): the “log2 ratio” value is 0.0891.
Turning to NAT10 C486 (UniProt Q9H0A0), the “log2 ratio” value is 0.0616.
Take STUB1 C199 (UniProt Q9UNE7): the “log2 ratio” value is 0.493.
NOSIP C185 (UniProt Q9Y314): the “log2 ratio” value was 0.25.
For UniProt Q9UBD5_C159 the value was 1.13 (active); for SPATA5L1 C309 (UniProt Q9BVQ7), 1.11 (active).
As for RNF126 C15 (UniProt Q9BV68), the figure is 0.119; as for UNC45A C34 (UniProt Q9H3U1), 0.0992.
As for HOOK1 C432 (UniProt Q9UJC3), the figure is 0.385; as for DLGAP4 C726 (UniProt Q9Y2H0), 0.74; as for ACTR6 C339 (UniProt Q9GZN1), 0.248.
For the target RDH14 C97 (UniProt Q9HBH5), the “log2 ratio” value was 0.228.
For UTP6 C309 (UniProt Q9NYH9) the value was 0.0486; for UniProt Q9BWW4_C80, 0.318; for UniProt Q9NV64_C29, 1.11 (active).
Consider KIDINS220 C867 (UniProt Q9ULH0), for which the “log2 ratio” value is 0.436.
Turning to BAZ1B C953 (UniProt Q9UIG0), the “log2 ratio” value is 1.28 (active).
On to MDN1 C271 (UniProt Q9NU22), for which the “log2 ratio” value is 0.728.
ACIN1 C691 (UniProt Q9UKV3): the “log2 ratio” value was 0.212.
